From paper PMC8384837, “Expanding the binding specificity for RNA recognition by a PUF domain” come the findings set out here.

Holding throughout (assay): yeast three-hybrid, YBZ-1, SC-Leu-His + 0.5 mM 3-AT, 4 days
What all share (details): tags: N-Gal4 AD-HA kept; label: inside an RPR1-promoter hybrid RNA with tandem MS2 sites; ssRNA

One test concerns the target PUM1 PUF domain R7-LFG (Homo sapiens, UniProt Q14671 828-1176, S1079L;N1080F;E1083G). An outline of the steps:
(§1)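 The interaction score is the log change in variant frequency from input to selection. Scores were computed in log2 with a pseudocount of 1 for absent variants, using Illumina sequencing of PCR-amplified repeat regions. The input came from four days on SC-Leu and the selection from four days on SC-Leu-His + 0.5 mM 3-AT. The cells were strain YBZ-1 (LexA–MS2 coat fusion, HIS3 reporter) co-expressing Pumilio-1 PUF domain libraries and matching RNA elements from a centromeric plasmid.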

The target of the next test is PUM1 PUF domain R4-DWC (Homo sapiens, UniProt Q14671 828-1176, N971D;H972W;Q975C). The gist of the method: as §1
Another test addresses PUM1 PUF domain R5-AGD (Homo sapiens, UniProt Q14671 828-1176, C1007A;R1008G;Q1011D). An outline of the steps: as §1
The next test deals with PUM1 PUF domain R4-WSY (Homo sapiens, UniProt Q14671 828-1176, N971W;H972S;Q975Y). The gist of the method:
as §1

In another test the target is PUM1 PUF domain R5-KRG (Homo sapiens, UniProt Q14671 828-1176, C1007K;Q1011G). An outline of the steps:
as §1

A further test deals with T1, PUM1 PUF domain R6-CWS (Homo sapiens, UniProt Q14671 828-1176, N1043C;Y1044W;Q1047S).
T1 sequence: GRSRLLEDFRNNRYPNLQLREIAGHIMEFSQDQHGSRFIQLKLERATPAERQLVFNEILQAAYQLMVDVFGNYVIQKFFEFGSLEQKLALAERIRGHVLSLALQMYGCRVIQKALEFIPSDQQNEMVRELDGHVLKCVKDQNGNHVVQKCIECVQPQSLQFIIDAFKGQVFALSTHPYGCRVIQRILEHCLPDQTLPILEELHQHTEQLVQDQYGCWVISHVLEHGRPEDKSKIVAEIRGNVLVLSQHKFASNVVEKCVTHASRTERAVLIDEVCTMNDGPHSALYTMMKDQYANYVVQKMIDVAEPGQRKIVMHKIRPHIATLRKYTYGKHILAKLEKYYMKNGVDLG
An outline of the steps:
as §1

For another test, the target named is PUM1 PUF domain R5-GKE (Homo sapiens, UniProt Q14671 828-1176, C1007G;R1008K;Q1011E). An outline of the steps:
as §1

The next test concerns the target PUM1 PUF domain R5-SMG (Homo sapiens, UniProt Q14671 828-1176, C1007S;R1008M;Q1011G). The gist of the method: as §1
Another test concerns the target T2, PUM1 PUF domain R6-VFY (Homo sapiens, UniProt Q14671 828-1176, N1043V;Y1044F;Q1047Y).
T2 sequence: T1 sequence with C216V, W217F, S220Y
An outline of the steps: as §1

A further test deals with PUM1 PUF domain R7-KPI (Homo sapiens, UniProt Q14671 828-1176, S1079K;N1080P;E1083I). An outline of the steps: as §1

Residue numbers refer to the chain shown, from its start.

On to “GGCUAGAACUAGUGGAUCCCCCGGCGCCCGGCGGCUCGAGCCCGGGUAAGUUUAAAUAGUCUGCAUGCCGCCGGGCGCCAUGCCUGCAGGUCGACUCUAGAAAACAUG”, for which the binding signal with PUM1 PUF domain R7-LFG was 4.82 log2 enrichment (interaction score).
With “GGCUAGAACUAGUGGAUCCCCCGGCGCCCGGCGGCUCGAGCCCGGGUAAGUGUACAUAGUCUGCAUGCCGCCGGGCGCCAUGCCUGCAGGUCGACUCUAGAAAACAUG”, the binding signal with PUM1 PUF domain R4-DWC is 2.72 log2 enrichment (interaction score).
Take “GGCUAGAACUAGUGGAUCCCCCGGCGCCCGGCGGCUCGAGCCCGGGUAAGUGUAAAUAGUCUGCAUGCCGCCGGGCGCCAUGCCUGCAGGUCGACUCUAGAAAACAUG”: the binding signal is 1.82 log2 enrichment (interaction score) with PUM1 PUF domain R5-AGD; 2.29 log2 enrichment (interaction score) with PUM1 PUF domain R4-WSY; 1.97 log2 enrichment (interaction score) in the test with PUM1 PUF domain R5-KRG; 2.81 log2 enrichment (interaction score) in the test with PUM1 PUF domain R4-DWC; 3.77 log2 enrichment (interaction score) with PUM1 PUF domain R6-CWS.
For “GGCUAGAACUAGUGGAUCCCCCGGCGCCCGGCGGCUCGAGCCCGGGUAAGUGUAUAUAGUCUGCAUGCCGCCGGGCGCCAUGCCUGCAGGUCGACUCUAGAAAACAUG”, the binding signal with PUM1 PUF domain R4-WSY was 3.41 log2 enrichment (interaction score); with PUM1 PUF domain R4-DWC it was 2.64 log2 enrichment (interaction score).
As to “GGCUAGAACUAGUGGAUCCCCCGGCGCCCGGCGGCUCGAGCCCGGGUAAGUGUGAAUAGUCUGCAUGCCGCCGGGCGCCAUGCCUGCAGGUCGACUCUAGAAAACAUG”, the binding signal with PUM1 PUF domain R5-AGD is 3.87 log2 enrichment (interaction score); with PUM1 PUF domain R5-GKE, 4.81 log2 enrichment (interaction score); with PUM1 PUF domain R5-SMG it was 2.11 log2 enrichment (interaction score).
Consider “GGCUAGAACUAGUGGAUCCCCCGGCGCCCGGCGGCUCGAGCCCGGGUAAGUGUUAAUAGUCUGCAUGCCGCCGGGCGCCAUGCCUGCAGGUCGACUCUAGAAAACAUG”, for which the binding signal with PUM1 PUF domain R5-KRG was 4.3 log2 enrichment (interaction score); with PUM1 PUF domain R5-GKE it was 2.85 log2 enrichment (interaction score); in the test with PUM1 PUF domain R5-SMG, 0.67 log2 enrichment (interaction score).
As for “GGCUAGAACUAGUGGAUCCCCCGGCGCCCGGCGGCUCGAGCCCGGGUAAGUGAAAAUAGUCUGCAUGCCGCCGGGCGCCAUGCCUGCAGGUCGACUCUAGAAAACAUG”, the binding signal in the test with PUM1 PUF domain R6-CWS was 5.26 log2 enrichment (interaction score); with PUM1 PUF domain R6-VFY, 6.28 log2 enrichment (interaction score).
“GGCUAGAACUAGUGGAUCCCCCGGCGCCCGGCGGCUCGAGCCCGGGUAAGUGUCAAUAGUCUGCAUGCCGCCGGGCGCCAUGCCUGCAGGUCGACUCUAGAAAACAUG”: the binding signal is 3.68 log2 enrichment (interaction score) with PUM1 PUF domain R5-KRG and 1.37 log2 enrichment (interaction score) with PUM1 PUF domain R5-GKE.
For “GGCUAGAACUAGUGGAUCCCCCGGCGCCCGGCGGCUCGAGCCCGGGUAAGUCUAAAUAGUCUGCAUGCCGCCGGGCGCCAUGCCUGCAGGUCGACUCUAGAAAACAUG”, the figures for the binding signal with PUM1 PUF domain R7-KPI and with PUM1 PUF domain R7-LFG were 3.61 log2 enrichment (interaction score) and 3.01 log2 enrichment (interaction score), respectively.
